From PubChem BioAssay (NCI)
About 83,000 compounds went through this panel and 20% of them were active in at least one assay; those are over-represented in the sample as a whole.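 Assay: single dose, 48 h. Readout: percent growth (0 = no net growth; negative = cell death). Active: <10.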 Active and inactive are the calls of the source.

Key:
Experiment in all cases: NCI-60 one-dose screen, 48 h (100 = growth as untreated, 0 = no growth, -100 = all killed)
[1] = system: NCI-H23 lung; settings: 10 µM unless noted
[2] = system: NCI-H226 lung; settings: 10 µM unless noted
[3] = system: NCI-H322M lung; settings: 10 µM unless noted
[4] = system: HOP-62 NSCLC; settings: 10 µM unless noted
[5] = system: NCI-H460 lung; settings: 10 µM unless noted
[6] = system: HOP-92 NSCLC; settings: 10 µM
[7] = system: NCI-H522 lung; settings: 10 µM unless noted
[8] = system: A549/ATCC NSCLC; settings: 10 µM unless noted
[9] = system: 786-0 renal; settings: 10 µM unless noted
[10] = system: COLO 205 colon; settings: 10 µM unless noted
[11] = system: DU-145 prostate; settings: 10 µM unless noted
[12] = system: K-562 leukemia; settings: 10 µM unless noted
[13] = system: MALME-3M melanoma; settings: 10 µM unless noted
[14] = system: MDA-MB-231 breast; settings: 10 µM unless noted
[15] = system: SF-268 CNS; settings: 10 µM unless noted
[16] = system: SF-295 CNS; settings: 10 µM unless noted
[17] = system: SF-539 CNS; settings: 10 µM unless noted
[18] = system: UACC-257 melanoma; settings: 10 µM unless noted

Measured: growth

Cn1ccnc1C(=O)/C=C/c1ccc(NC(=O)c2c(F)c(F)c(F)c(F)c2F)cc1
inactive: [1] 97.6% | [2] 103% | [3] 94.8% | [4] 120% | [5] 105% | [6] 123% | [7] 94.3% | [8] 101% | [9] 101% | [10] 124% | [11] 106% | [12] 80.7% | [13] 104% | [14] 108% | [15] 96% | [16] 106% | [17] 108% | [18] 113%

CCN(CC)c1ccc2c(c1)Oc1nc(N)c(C#N)c(N)c1C2Sc1ccc(F)cc1 (configuration not stated)
active: [1] -82.3% | [2] -84.8% | [3] -84.8% | [4] -15% | [5] -69.8% | [6] -36.7% | [7] -48.7% | [8] -39.6% | [9] -83.8% | [10] -58.5% | [11] -94.2% | [12] 2.27% | [13] -45.6% | [14] -86% | [15] -44.7% | [16] -91.4% | [17] -96.1% | [18] -16.9%

ClC(Cl)c1nc(-c2ccco2)n2nc(-c3ccccc3)cc2n1
active: [3] -19.4% | [4] -1.03% | [5] -22.1% | [6] -9.05% | [8] -2.21% | [10] -17% | [11] -24.8% | [14] -11.1% | [16] -15.4% | [17] -7.97%
inactive: [1] 49.8% | [2] 97.5% | [7] 91.3% | [9] 69.3% | [12] 50.6% | [13] 107% | [15] 24.3% | [18] 54%

CS(=O)(=O)Nc1cc(-c2ccc3ncc(C#N)c(NCc4cccc(F)c4)c3c2)cnc1Cl
active: [1] -1.85% | [2] 9.2% | [4] -6.39% | [5] 5.88% | [6] -15.7% | [8] 7.5% | [10] -45.9% | [13] -35.7% | [14] 0.274% | [15] 3.62% | [16] -21.9% | [17] -26.4% | [18] 1.5%
inactive: [3] 12.5% | [7] 10.7% | [9] 10.8% | [11] 17.8% | [12] 14.1%

Cc1nc(-c2ccccc2O)ccc1C(=O)N=Nc1c(O)[nH]c2ccc(Br)cc12
inactive: [1] 96.2% | [2] 81.4% | [3] 99.5% | [4] 84.3% | [5] 99.8% | [6] 62.1% | [7] 97% | [8] 103% | [9] 102% | [10] 105% | [11] 113% | [12] 113% | [13] 85.4% | [14] 87.6% | [15] 96.7% | [16] 104% | [17] 95.7% | [18] 104%

O=C(NNc1nc2cc(F)cc(F)c2n2cccc12)c1cnccn1
active: [5] 1.69% | [7] 0.755% | [10] 6.31% | [17] 7.61% | [18] 3.96%
inactive: [1] 24.6% | [2] 29.3% | [3] 30.2% | [4] 14.5% | [6] 26.1% | [8] 15% | [9] 14.3% | [11] 22.4% | [12] 14.3% | [13] 23.1% | [14] 33.4% | [15] 21.9% | [16] 10.9%

C=C(C=O)[C@@H]1CC[C@]2(C)[C@H](CC=C3[C@H]4[C@@H](C)[C@H](C)CC[C@]4(C(=O)OC)CC[C@]32C)[C@@]1(C)CCC#N
inactive: [3] 32.9% | [4] 20.7% | [8] 80.6% | [11] 16.7% | [15] 20%
active: [1] -6.81% | [2] -44.8% | [5] 1.89% | [6] -31.6% | [7] -1.56% | [9] 5.57% | [10] 3.46% | [12] 8.57% | [13] -63.6% | [14] -21.9% | [16] 7.53% | [17] -61.4% | [18] -20.3%

CCOP(=O)(OCC)OC[C@]12CCC(C)(C)C=C1[C@H]1CC[C@@H]3[C@@]4(C)CC[C@H](OP(=O)(OCC)OCC)C(C)(C)[C@@H]4CC[C@@]3(C)[C@]1(C)CC2
active: [1] -38.4% | [2] -72.3% | [3] 1.63% | [4] -38.3% | [5] -62.2% | [6] -65.2% | [7] -59.1% | [8] -45.3% | [9] -59.7% | [10] -43.1% | [11] -70.2% | [12] 4.74% | [13] -12.8% | [14] -55.2% | [15] -59.7% | [16] -66.2% | [17] -84.1% | [18] -8.01%

CC(=O)C1=C(C)NC(NN)=NC1c1cccc(Cl)c1 (configuration not stated)
inactive: [1] 99.9% | [2] 103% | [3] 96.7% | [4] 99.2% | [5] 112% | [6] 99.9% | [7] 97.9% | [8] 110% | [9] 104% | [10] 114% | [11] 114% | [12] 100% | [13] 104% | [14] 96.6% | [15] 103% | [16] 104% | [17] 98.6% | [18] 113%
